Of roughly 8,800 targets only a part is listed; those with a hit were picked by preference. About 0.5% of all pairs of compound and target were hits. Values without a mark were called inactive.
Legend:
Test in all cases: log2 fold change, soluble protein after heating vs DMSO (PISA); higher = thermal stabilisation; K562 lysate, 10 uM; active = over 0.2 and 3.5 SD of the protein, either way, in both replicates (recomputed)
[1] = compound: Cc1cn(-c2cc(NC(=O)c3ccc(C)c(Nc4nccc(-c5cccnc5)n4)c3)cc(C(F)(F)F)c2)cn1 [nilotinib]
Procedure, shortened: (§1)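 A 30 min treatment with 10 μM compound was applied to crude K562 extract at 1 mg/mL protein in PBS pH 7.4 with 1 mM MgCl2. Heating for 3 min spanned 48°C-58°C, after which aliquots were pooled, adjusted to 0.5% NP-40 at 4°C and spun at 21,000xg for 90 min. TMTpro 16plex LC-MS/MS of the supernatant, with channel sums equalised, gave values recorded as log-two fold change in thermal stability against solvent controls, from duplicates.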

[2] = compound: Cc1nc(Nc2n[nH]c3c2CN(C(=O)N[C@H](CN(C)C)c2ccccc2)C3(C)C)c2sccc2n1
Procedure, shortened: as §1

[3] = compound: Cc1nc(Nc2ncc(C(=O)Nc3c(C)cccc3Cl)s2)cc(N2CCN(CCO)CC2)n1 [dasatinib]
Procedure, shortened: as §1

[4] = compound: Cc1ncc(-c2ccnc(Nc3ccc(S(C)(=O)=O)cc3)n2)n1C(C)C
Procedure, shortened: as §1

[5] = compound: Cn1cc(-c2ccc3c(c2)CCN3C(=O)Cc2cccc(C(F)(F)F)c2)c2c(N)ncnc21
Procedure, shortened: as §1

[6] = compound: Cn1cc(CNCC2CCN(c3ncc(C(=O)NO)cn3)CC2)c2ccccc21 [quisinostat]
Procedure, shortened: as §1

[7] = compound: Cn1cncc1[C@@](N)(c1ccc(Cl)cc1)c1ccc2c(c1)c(-c1cccc(Cl)c1)cc(=O)n2C [tipifarnib]
Procedure, shortened: as §1

[8] = compound: NC(=O)Nc1cc(-c2cccc(F)c2)sc1C(=O)N[C@H]1CCCNC1
Procedure, shortened: as §1

[9] = compound: NC(=O)c1cnc(N[C@@H]2CCCC[C@@H]2N)nc1Nc1cccc(-n2nccn2)c1
Procedure, shortened: as §1

[10] = compound: NC1(c2ccc(-c3nc4ccn5c(=O)[nH]nc5c4cc3-c3ccccc3)cc2)CCC1
Procedure, shortened: as §1

UniProt Q9UMR5, sequence (Q9UMR5 whole entry, looked up): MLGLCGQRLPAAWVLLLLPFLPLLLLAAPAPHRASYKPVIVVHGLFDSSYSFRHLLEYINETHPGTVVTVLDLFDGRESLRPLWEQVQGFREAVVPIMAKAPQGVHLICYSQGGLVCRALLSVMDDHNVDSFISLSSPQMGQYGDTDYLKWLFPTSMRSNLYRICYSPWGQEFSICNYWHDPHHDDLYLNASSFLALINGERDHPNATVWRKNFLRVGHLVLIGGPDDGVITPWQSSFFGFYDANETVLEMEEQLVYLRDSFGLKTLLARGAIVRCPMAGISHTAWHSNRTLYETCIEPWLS
UniProt Q9BZE2, sequence (Q9BZE2 whole entry, looked up): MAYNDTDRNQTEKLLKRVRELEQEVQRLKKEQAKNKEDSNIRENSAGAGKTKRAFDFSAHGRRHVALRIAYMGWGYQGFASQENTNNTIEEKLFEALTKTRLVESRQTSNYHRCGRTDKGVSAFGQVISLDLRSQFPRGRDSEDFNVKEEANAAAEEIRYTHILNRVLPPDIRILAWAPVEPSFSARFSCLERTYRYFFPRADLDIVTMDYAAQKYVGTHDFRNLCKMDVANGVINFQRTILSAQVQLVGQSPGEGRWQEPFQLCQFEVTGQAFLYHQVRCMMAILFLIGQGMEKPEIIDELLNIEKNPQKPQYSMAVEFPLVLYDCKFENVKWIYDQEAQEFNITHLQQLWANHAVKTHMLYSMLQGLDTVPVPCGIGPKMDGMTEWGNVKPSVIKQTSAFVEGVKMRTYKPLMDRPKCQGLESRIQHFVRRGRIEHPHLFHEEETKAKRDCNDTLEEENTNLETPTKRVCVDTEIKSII
UniProt Q9Y5K3, sequence (Q9Y5K3 whole entry, looked up): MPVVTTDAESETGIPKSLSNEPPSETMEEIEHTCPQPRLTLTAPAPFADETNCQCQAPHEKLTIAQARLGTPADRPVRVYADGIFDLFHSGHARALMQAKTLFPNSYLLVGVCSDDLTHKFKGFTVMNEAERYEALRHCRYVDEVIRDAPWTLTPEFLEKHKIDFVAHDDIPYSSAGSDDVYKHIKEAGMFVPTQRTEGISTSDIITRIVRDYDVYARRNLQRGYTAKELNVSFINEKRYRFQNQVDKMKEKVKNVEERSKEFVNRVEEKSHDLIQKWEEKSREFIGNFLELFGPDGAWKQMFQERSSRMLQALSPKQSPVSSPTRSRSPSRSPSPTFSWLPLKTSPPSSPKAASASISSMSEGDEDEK
UniProt Q9NVM4, sequence (Q9NVM4 whole entry, looked up): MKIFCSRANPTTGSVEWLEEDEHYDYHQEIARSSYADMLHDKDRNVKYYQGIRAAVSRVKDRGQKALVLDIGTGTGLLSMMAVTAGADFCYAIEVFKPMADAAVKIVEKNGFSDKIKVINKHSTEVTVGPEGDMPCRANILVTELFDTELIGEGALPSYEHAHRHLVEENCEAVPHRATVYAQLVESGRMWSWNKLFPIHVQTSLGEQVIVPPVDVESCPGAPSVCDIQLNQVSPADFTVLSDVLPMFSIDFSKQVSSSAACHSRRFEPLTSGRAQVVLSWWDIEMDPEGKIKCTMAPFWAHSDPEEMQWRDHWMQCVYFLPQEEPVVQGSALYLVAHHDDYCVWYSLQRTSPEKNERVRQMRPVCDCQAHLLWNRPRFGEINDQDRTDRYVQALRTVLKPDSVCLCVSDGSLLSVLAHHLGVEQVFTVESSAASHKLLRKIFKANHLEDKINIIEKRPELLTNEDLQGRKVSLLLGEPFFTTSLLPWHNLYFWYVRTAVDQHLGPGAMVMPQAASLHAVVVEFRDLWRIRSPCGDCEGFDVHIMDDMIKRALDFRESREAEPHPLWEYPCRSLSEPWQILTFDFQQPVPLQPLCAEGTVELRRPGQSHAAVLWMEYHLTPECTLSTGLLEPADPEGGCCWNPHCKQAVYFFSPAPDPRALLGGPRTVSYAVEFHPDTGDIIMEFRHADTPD
UniProt Q15054, sequence (Q15054 whole entry, looked up): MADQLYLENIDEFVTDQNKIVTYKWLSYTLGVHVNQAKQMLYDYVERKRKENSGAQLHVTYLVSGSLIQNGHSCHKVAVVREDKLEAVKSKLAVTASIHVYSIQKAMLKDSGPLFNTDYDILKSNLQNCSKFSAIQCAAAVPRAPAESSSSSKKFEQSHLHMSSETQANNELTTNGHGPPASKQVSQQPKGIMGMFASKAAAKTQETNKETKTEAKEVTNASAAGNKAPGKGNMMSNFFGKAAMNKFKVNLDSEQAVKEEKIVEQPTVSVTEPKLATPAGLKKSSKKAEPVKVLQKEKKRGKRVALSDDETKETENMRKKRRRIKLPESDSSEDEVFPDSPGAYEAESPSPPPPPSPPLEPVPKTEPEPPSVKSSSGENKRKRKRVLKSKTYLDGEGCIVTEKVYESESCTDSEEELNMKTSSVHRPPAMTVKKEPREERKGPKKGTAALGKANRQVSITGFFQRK
UniProt Q16512, sequence (Q16512 whole entry, looked up): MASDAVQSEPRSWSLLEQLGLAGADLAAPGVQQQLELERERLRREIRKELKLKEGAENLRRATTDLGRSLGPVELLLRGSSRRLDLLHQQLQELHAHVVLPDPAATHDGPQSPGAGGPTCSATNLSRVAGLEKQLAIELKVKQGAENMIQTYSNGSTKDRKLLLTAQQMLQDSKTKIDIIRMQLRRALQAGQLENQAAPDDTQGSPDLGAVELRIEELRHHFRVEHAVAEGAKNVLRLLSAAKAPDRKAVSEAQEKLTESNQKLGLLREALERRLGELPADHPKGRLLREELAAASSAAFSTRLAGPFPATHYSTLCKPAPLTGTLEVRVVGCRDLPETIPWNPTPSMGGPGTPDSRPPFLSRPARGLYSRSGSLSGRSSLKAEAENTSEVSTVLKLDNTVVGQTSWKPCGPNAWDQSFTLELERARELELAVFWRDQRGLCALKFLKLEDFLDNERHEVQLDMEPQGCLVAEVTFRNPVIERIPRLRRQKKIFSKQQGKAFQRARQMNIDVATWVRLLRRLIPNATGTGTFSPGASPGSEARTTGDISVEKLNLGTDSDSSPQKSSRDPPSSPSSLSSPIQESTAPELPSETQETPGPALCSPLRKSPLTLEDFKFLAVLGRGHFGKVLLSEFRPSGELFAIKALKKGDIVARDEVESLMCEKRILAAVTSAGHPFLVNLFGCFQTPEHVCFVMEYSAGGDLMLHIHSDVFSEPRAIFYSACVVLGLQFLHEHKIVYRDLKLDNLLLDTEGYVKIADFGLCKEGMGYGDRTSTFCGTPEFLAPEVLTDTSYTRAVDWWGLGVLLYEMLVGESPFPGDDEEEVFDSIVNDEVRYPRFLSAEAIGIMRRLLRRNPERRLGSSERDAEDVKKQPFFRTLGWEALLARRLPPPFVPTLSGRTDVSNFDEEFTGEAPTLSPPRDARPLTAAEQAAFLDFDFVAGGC
UniProt Q05397, sequence (Q05397 whole entry, looked up): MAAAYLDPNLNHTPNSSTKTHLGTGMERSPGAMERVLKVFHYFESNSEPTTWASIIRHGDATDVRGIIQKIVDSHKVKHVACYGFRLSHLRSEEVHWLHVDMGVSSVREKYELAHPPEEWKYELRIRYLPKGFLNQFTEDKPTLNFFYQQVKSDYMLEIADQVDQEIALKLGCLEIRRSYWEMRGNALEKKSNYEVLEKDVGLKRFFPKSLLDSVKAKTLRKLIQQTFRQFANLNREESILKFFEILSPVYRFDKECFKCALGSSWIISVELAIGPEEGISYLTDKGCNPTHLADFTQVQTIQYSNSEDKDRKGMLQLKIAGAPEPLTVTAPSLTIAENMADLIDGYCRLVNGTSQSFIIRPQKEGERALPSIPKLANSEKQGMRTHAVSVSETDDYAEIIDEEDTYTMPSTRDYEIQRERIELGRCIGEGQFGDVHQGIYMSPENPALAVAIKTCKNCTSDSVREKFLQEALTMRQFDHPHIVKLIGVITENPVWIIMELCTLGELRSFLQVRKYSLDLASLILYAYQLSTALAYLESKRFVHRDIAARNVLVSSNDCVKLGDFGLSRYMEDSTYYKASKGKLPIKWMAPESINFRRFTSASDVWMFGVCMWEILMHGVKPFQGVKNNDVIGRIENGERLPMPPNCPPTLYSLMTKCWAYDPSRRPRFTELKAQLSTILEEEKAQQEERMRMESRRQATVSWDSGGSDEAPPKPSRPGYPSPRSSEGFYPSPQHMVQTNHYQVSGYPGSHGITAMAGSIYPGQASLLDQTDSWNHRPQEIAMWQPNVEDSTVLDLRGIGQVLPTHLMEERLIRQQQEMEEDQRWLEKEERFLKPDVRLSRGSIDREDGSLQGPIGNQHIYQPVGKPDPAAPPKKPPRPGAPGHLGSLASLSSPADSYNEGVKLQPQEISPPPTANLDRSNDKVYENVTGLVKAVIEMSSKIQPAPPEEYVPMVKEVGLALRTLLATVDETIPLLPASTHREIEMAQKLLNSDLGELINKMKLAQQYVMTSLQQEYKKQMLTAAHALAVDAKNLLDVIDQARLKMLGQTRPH
UniProt P28328, sequence (P28328 whole entry, looked up): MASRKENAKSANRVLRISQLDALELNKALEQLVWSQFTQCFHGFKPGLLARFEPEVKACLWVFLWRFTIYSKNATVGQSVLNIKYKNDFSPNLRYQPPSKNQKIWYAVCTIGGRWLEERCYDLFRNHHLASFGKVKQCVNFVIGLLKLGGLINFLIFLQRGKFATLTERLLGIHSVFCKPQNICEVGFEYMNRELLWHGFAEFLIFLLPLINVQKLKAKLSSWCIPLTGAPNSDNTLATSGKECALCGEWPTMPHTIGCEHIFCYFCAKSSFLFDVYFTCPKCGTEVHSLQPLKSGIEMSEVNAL
UniProt Q9H2H8, sequence (Q9H2H8 whole entry, looked up): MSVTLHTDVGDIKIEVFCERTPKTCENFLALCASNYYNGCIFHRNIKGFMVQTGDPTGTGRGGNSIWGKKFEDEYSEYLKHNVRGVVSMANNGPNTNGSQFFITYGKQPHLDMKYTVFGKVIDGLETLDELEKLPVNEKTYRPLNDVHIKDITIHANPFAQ

Target | log2 fold change [1] | log2 fold change [2] | log2 fold change [3] | log2 fold change [4] | log2 fold change [5] | log2 fold change [6] | log2 fold change [7] | log2 fold change [8] | log2 fold change [9] | log2 fold change [10]
PIP5K1A (UniProt Q99755) | -0.091 | 0.011 | -0.137 | -0.082 | 0.033 | -0.165 | 0.032 | 0.034 | -0.041 | 0.01
PEX2 (UniProt P28328) | 0.059 | -0.158 | -0.078 | -0.041 | 0.039 | 0.054 | 0.048 | 0.143 | 0.116 | -0.106
PDXK (UniProt O00764) | 0.123 | -0.031 | 0.005 | 0.055 | -0.003 | -0.03 | 0.012 | -0.008 | -0.008 | -0.023
PCIF1 (UniProt Q9H4Z3) | 0.018 | -0.089 | 0.118 | 0.011 | -0.439 (active) | 0.019 | 0.015 | -0.016 | -0.006 | 0.022
PRMT7 (UniProt Q9NVM4) | 0.039 | -0.01 | 0.032 | -0.029 | -0.032 | -0.041 | -0.011 | 0.023 | 0.028 | 0.025
PCYT1B (UniProt Q9Y5K3) | -0.079 | -0.003 | 0 | 0.022 | -0.026 | 0.039 | 0.047 | -0.023 | -0.008 | 0.054
PPIL3 (UniProt Q9H2H8) | 0.121 | 0.023 | -0.049 | 0.176 | -0.032 | 0.017 | -0.028 | -0.025 | -0.054 | -0.051
POLB (UniProt P06746) | 0.035 | -0.013 | 0 | -0.026 | 0.008 | -0.028 | 0.002 | 0.022 | 0.012 | -0.053
PIR (UniProt O00625) | 0.011 | -0.011 | 0.027 | 0.012 | 0.023 | 0.011 | 0.005 | 0.02 | -0.009 | -0.046
PES1 (UniProt O00541) | -0.004 | 0.006 | 0.016 | -0.034 | 0.001 | -0.067 | 0.001 | 0.026 | 0.015 | -0.047
POLD3 (UniProt Q15054) | 0.03 | -0.014 | -0.002 | 0.029 | 0.007 | -0.049 | 0.002 | 0.013 | 0.018 | -0.027
PLEKHA5 isoform 6 (UniProt Q9HAU0) | -0.052 | 0.032 | 0.006 | -0.005 | 0.021 | -0.011 | 0.009 | 0.011 | -0.008 | -0.003
PTK2 (UniProt Q05397) | -0.032 | 0.235 | 0.083 | 0.078 | 0.18 | -0.038 | -0.046 | 0.373 | 0.081 | 0.021
PCBP2 isoform 3 (UniProt Q15366) | 0.019 | -0.012 | -0.019 | 0.015 | 0.039 | 0.044 | 0.005 | 0 | 0.005 | 0.072
PRKCA (UniProt P17252) | -0.008 | 0.227 | -0.028 | 0.095 | -0.056 | -0.035 | 0 | -0.067 | 0.408 (active) | -0.006
PPP2CA (UniProt P67775) | -0.009 | 0.037 | 0.017 | 0.009 | 0.057 | 0.185 | 0.024 | -0.093 | -0.008 | 0.023
PRC1 (UniProt O43663) | 0.013 | -0.008 | -0.012 | -0.007 | 0.05 | -0.035 | -0.011 | 0.009 | -0.002 | -0.044
PELO (UniProt Q9BRX2) | 0.012 | -0.025 | 0.052 | -0.026 | 0.032 | -0.022 | 0.007 | 0.037 | 0.018 | -0.029
POLA1 (UniProt P09884) | -0.022 | -0.01 | 0.011 | 0.017 | 0.009 | -0.028 | -0.001 | 0.029 | 0.001 | 0.008
PHKA1 (UniProt P46020) | -0.059 | 0.14 | -0.138 | -0.007 | 0.029 | -0.072 | -0.021 | 0.272 (active) | 0.091 | -0.053
PRKACB isoform 2 (UniProt P22694) | -0.076 | 0.818 (active) | 0.025 | 0.091 | -0.028 | -0.033 | -0.063 | 0.538 (active) | 0.177 | -0.025
PPT2 isoform 3 (UniProt Q9UMR5) | 0.01 | -0.019 | 0.006 | -0.019 | 0.025 | -0.004 | -0.025 | 0.032 | 0.002 | 0.02
PKN1 isoform 2 (UniProt Q16512) | -0.014 | -0.098 | -0.14 | -0.002 | 0 | 0.102 | 0.009 | -0.128 | -0.054 | -0.004
PDXDC1 (UniProt Q6P996) | 0.058 | 0.064 | -0.098 | -0.024 | 0.022 | -0.035 | -0.074 | 0.019 | 0.042 | 0.012
PRG4 (UniProt Q92954) | -0.092 | 0.196 | -0.028 | 0.196 | 0.024 | -0.285 | 0.17 | 0.057 | -0.09 | 
PLEKHO2 (UniProt Q8TD55) | 0.207 | -0.237 | -0.096 | 0.118 | -0.039 | 0.062 | -0.192 | 0.068 | -0.071 | 0.873 (active)
PITRM1 isoform 2 (UniProt Q5JRX3) | 0.014 | -0.035 | 0.011 | -0.021 | -0.002 | 0.021 | 0.013 | 0.005 | 0 | -0.008
PICALM (UniProt H0YEH1) | -0.023 | -0.012 | -0.039 | -0.007 | -0.005 | -0.095 | 0.019 | 0.166 | -0.021 | -0.042
PUS3 (UniProt Q9BZE2) | -0.019 | 0.045 | -0.063 | -0.042 | 0.145 | 0.078 | -0.007 | -0.003 | 0.023 | 0.075
PRPF6 (UniProt O94906) | -0.001 | 0.021 | -0.036 | -0.005 | 0.026 | -0.067 | 0.008 | 0.044 | 0.022 | -0.019

From the supplement of paper PMC10849652
